# Shown are actives, neighbours in structure and some others; about 6.2% of the full set was active somewhere.
# NTR1 agonist: NTR1 (human) agonism. P30989. NTR1-U2OS beta-arrestin-GFP spot imaging, agonist mode. activation, % at 20 µM. 0.17% of 330,000 active. AID 493036;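 active means activation at or above 40% of the spot to cytoplasm intensity ratio, with at least 20 cells analyzed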
# Target sequence (P30989 whole entry, looked up): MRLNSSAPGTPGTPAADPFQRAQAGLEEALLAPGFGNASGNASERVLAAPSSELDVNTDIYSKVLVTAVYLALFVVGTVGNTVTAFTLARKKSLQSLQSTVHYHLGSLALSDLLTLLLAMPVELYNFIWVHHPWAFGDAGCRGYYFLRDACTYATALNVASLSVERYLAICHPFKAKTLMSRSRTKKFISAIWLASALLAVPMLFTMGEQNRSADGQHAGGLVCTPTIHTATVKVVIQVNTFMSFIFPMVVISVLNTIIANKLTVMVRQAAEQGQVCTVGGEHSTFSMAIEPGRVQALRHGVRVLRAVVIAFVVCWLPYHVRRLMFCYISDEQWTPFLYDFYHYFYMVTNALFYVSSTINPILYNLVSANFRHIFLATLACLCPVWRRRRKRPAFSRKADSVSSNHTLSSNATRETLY
# H9c2 protect: modulators protecting cardiomyocytes from myocardial damage; H9c2 cardiomyocytes, H2O2 injury protection, ATPLite, 2 h; 0.63% of 360,000 active; protection from H2O2 cell death, % at 20 µM;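 active means compounds giving at least 50% protection of heart cells from peroxide-induced death in the single-dose screen, raw or plate-pattern-corrected value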
# AHR act: human AHR activation | P35869 | AHR-responsive luciferase reporter cells, luminescence | activation, % at 5 µM | 2.5% of 320,000 active; in the data active means activation above about 47%
# Mot1-301 SUMO: inhibitors of SUMOylation pathway: yeast Mot1-301 growth rescue. S. cerevisiae Mot1-301 growth rescue, ATP luminescence, 38.5C; percent above DMSO median, 100 means doubled. growth rescue, % at 18.8 µM. 1% of 320,000 active;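 active means every valid replicate shows activation above 250% relative to neutral control wells; inactive means the rest, any valid replicate at or below 250%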
# NR3A LBD binder: modulators (binders) of human NR3A ligand-binding domain; 2.5% of 340,000 active; Tm shift relative to glycine control, % at 25 µM; AID 1259313; NR3A LBD differential scanning fluorimetry, Tm shift; 0% = protein alone, 100% = glycine-bound protein;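 active means melting temperature shift of at least 10% of the positive control shift, at one fixed dose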
# AI-2 QS mod: modulates the Vibrio harveyi AI-2 quorum sensing system; Vibrio harveyi JMH597 AI-2 luminescence/OD600 ratio, 9 h; stronger effect = lower value; strain lacks LuxN and CqsS sensors; 0 = neutral-control median; activity change, % at 7.5 µM; 0.4% of 300,000 active; AID 2094; in the data active means activity change below about -75%, passing the limit was not always enough;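 further: luminescence divided by OD600 gain over 9 h not by final OD600 alone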
# Numbers stand for hits; - = inactive; . = not tested or not shown; ! = not confirmed by another sample.
SMILES,NTR1 agonist,H9c2 protect,AHR act,Mot1-301 SUMO,NR3A LBD binder,AI-2 QS mod
Cc1ccc(OCC(O)Cn2c(NCCc3ccccc3)nc3c2c(=O)[nH]c(=O)n3C)cc1 (stereo not given),-,-,-,-,10.7,-
Clc1nccnc1N/N=C/c1ccc(Br)cc1,-,-,63,-,-,-
CCn1cc(/C=C(\NC(=O)c2ccccc2)C(=O)NCCN2CCOCC2)c2ccccc21,.,-,.,.,.,.
Cc1nn(C)cc1/C=N/NC(=O)c1ccc2c(c1)OCO2,-,-,-,-,-,-
COc1ccc(NC(=S)NCCc2c[nH]c3ccccc23)cc1,-,-,-,-,26,-
Cc1nc2c(o1)CCc1ccccc1C2N1CCN(C)CC1 (stereo not given),-,-,-,-,13.0!,-
COc1ccc(CCN2Cc3c(cccc3[N+](=O)[O-])C2=O)cc1OC,-,-,-,-,-,-
COc1cc(/C=N/NC(=O)c2cccc(NC(=O)c3ccccc3C)c2)ccc1O,-,-,-,-,-,-
CCOc1ccc(NS(=O)(=O)c2cc(NC(=O)c3ccc(C)cc3)ccc2Cl)cc1,-,-,-,-,15,-
Cc1ccc(NC(=S)NCCc2c[nH]c3ccccc23)c(C)c1,-,-,-,-,12,-
COc1ccc(/C=N/Nc2nccnc2Cl)c(OC)c1,-,-,-,-,-,-
CN(Cc1ccccc1F)C(=O)COc1ccc(C(=O)c2ccccc2)cc1,-,-,-,-,-,-
CCn1c(CNc2ccc(F)cc2)nnc1SCC#N,-,-,-,-,-,-
C(=N\Nc1nc2ccccc2[nH]1)/c1cccs1,-,-,74,-,-,-
Nc1ccc(/C=C/C(=O)c2ccco2)cc1,-,-,-,-,-,-
O=C(NNC(=O)c1sccc1-n1cccc1)Nc1ccc(F)cc1,-,-,62,-,-,-
S=C(Nc1ccc(-c2nc3ccccc3[nH]2)cc1)Nc1cccnc1,-,-,-,-,37,-
COc1cccc(NC(=O)CN(C)C(=O)c2ccc(NC(=O)CC3SC(N4CCCC4)=NC3=O)cc2)c1 (stereo not given),.,-,.,.,11,.
CCc1nnc(NC(=O)CCn2cnc3ccccc3c2=O)s1,-,-,-,-,-,-
O=C1c2ccccc2C(c2nc3ccccc3[nH]2)N1Cc1ccco1 (stereo not given),.,-,.,.,.,.
CCOC(=O)c1cnc(Nc2nc3ccccc3o2)nc1CSc1nnc(C)s1,-,60,-,-,-,-
CCCCn1nnnc1C(c1ccccc1)N1CCN(C/C=C/c2ccccc2)CC1 (stereo not given),.,-,.,.,.,.
O=Cc1cn(-c2ccccc2)nc1-c1ccncc1,-,-,60,-,-,-
Cc1ccc(NC(=O)CNc2ccc(Cl)c(Cl)c2)cc1S(=O)(=O)N(C)C,-,-,-,-,19,-
CCCCn1c(SCC(=O)c2c(N)n(C3CC3)c(=O)[nH]c2=O)nc2cc(S(N)(=O)=O)ccc21,-,-,.,.,-,.
SMILES,NTR1 agonist,H9c2 protect,AHR act,Mot1-301 SUMO,NR3A LBD binder,AI-2 QS mod
O=C1CC(CC(=O)N/N=C/c2ccccc2[N+](=O)[O-])=NN1,-,-,47,-,-,-
Cc1[nH]nc(-c2ccc(O)cc2O)c1-c1ccc(Cl)cc1,-,-,-,-,23,-
CC1=C(C(=O)N(C(C)C)C(C)C)CC(CC(=O)NCc2ccco2)C(=O)N1Cc1ccc(F)cc1 (stereo not given),.,-,.,.,.,.
Cc1c(NS(=O)(=O)c2ccc3c(c2)OCCO3)cccc1-c1nc2cccnc2s1,-,-,-,-,-,-
Cc1ncc(CO)c(/C=N/NC(=O)c2ccc(O)cc2)c1O,-,-,-,-,-,-
Cc1cccc(NC(=O)CN2CCN(C(=O)c3ccc(-c4nc5ccccc5s4)o3)CC2)c1C,-,-,.,.,-,.
Cn1cc(CN2CCC(C(=O)NC(c3ccc(-c4ccccc4)cc3)c3cnccn3)CC2)c2ccccc21 (stereo not given),.,-,.,.,.,.
Cc1ccc2cc(C#N)c(N3CCCN(S(=O)(=O)c4ccccc4)CC3)nc2c1,-,-,-,-,-,-
S=C1Cc2ccccc2N1,.,-,.,.,-,-
Cc1ccc(-c2nc3ccccc3c(=O)n2CCCn2ccnc2)cc1,-,-,-,-,-,-
CC(C)[C@H](NC(=O)N1c2ccccc2NC(=O)[C@@H]1C(C)C)C(=O)N[C@@H](C(=O)O)c1ccccc1,-,-,-,910.4,-,-
CNc1ccccc(C(=O)/C=C/c2ccccc2OC)c1=O,-,51,-,-,-,-
Cc1ccc2occ(C(c3nnnn3C3CCCC3)N3CCN(C(=O)c4ccco4)CC3)c(=O)c2c1 (stereo not given),-,52,-,-,-,-
O=C(Nc1cccc(Cl)c1)c1nc[nH]c1C(=O)NCCCNC(=O)c1[nH]cnc1C(=O)Nc1cccc(Cl)c1,-,80,-,-,23,.
COc1cccc(C2=NNC(=NCc3ccccc3)SC2)c1,-,-,-,-,-,-
Cn1c(=O)cc(OCC(=O)N2CCCc3ccccc32)c2ccccc21,-,-,50,-,-,-
CN(C(=O)COC(=O)c1cc(-c2ccccc2Cl)nc2ccccc12)C1CCS(=O)(=O)C1 (stereo not given),-,-,-,-,-,-
NS(=O)(=O)c1ccc(CNC(=O)/C=C/c2ccco2)cc1,-,-,-,-,-,-
COc1ccc(Nc2cc(C)nc3c(C)cccc23)cc1OC,-,-,68,-,-,-
CC(C)CNC(=O)c1ccccc1C(=O)NC1(C(=O)NCC(C)C)CCCC1,.,-,.,.,-,.
CC1(c2nnc(-c3cccc(Cl)c3)o2)CC(c2ccccc2F)=NO1 (stereo not given),-,-,-,-,12.9,-
COc1ccc(/C=N/Nc2nccnc2Cl)cc1,-,-,-,-,12,-
COc1ccc(OC)c(NC(=O)c2cc(-c3cc(C)ccc3O)n[nH]2)c1,-,-,.,-,37.4,-
COc1cccc(C(=O)Nc2nnc(-c3ccc(Cl)cc3)o2)c1,-,67,-,-,-,-87
Cc1ccc2nc(C)cc(C(=O)NC3CCCCCC3)c2c1,-,-,-,-,-,.
SMILES,NTR1 agonist,H9c2 protect,AHR act,Mot1-301 SUMO,NR3A LBD binder,AI-2 QS mod
COc1ccc(CN=Cc2[nH]c3ccc(Br)c(Cl)c3c2O)cc1,-,-,57,-,-,-
C[n+]1c2n(c3ccccc31)N=C(c1ccc(-c3ccccc3)cc1)CS2,-,-,53,-,-,-
COc1cc(NS(=O)(=O)c2ccc(Nc3nc(-c4ccccc4)cs3)cc2)nc(OC)n1,.,-,-,-,26.7,-
S=C(Nc1ccccn1)c1ccccn1,-,-,61,-,-,-
C[C@H](CO)N1C[C@H](C)[C@@H](CN(C)S(=O)(=O)c2ccc(F)cc2)Oc2ccc(NS(=O)(=O)c3ccc(F)cc3)cc2C1=O,-,-,-,-,-,.
Cc1ccc2nc(-c3ccc(NC(=O)Cc4cccs4)cc3)[nH]c2c1,-,-,-,-,34,-
